Inconclusive results are not listed. Where a call stands in place of a potency, no number is given. More than one record can exist for a structure, and the calls need not agree. Active and inactive are the calls of the source. Calls come from the whole dose curve; as a rule, active = well fitted cell-killing curve with a large enough effect in the repeat runs; inconclusive = weak or mixed curves; inactive = no such curve, though single readings can be large or run the other way.
Potency is the fitted concentration of half-maximal effect.

A short description of the assay: qHTS assay to identify small molecule agonists of the peroxisome proliferator-activated receptor delta (PPARd) signaling pathway - cell viability counter screen (AID 743211). Note: nearly all actives have a fitted effect of over 55% in size. The settings on record: PPARd-bla HEK293H viability, CellTiter-Glo luminescence, 17 h; series mostly up to 62.6 µM. The text has this: U.S. Tox21 Program National Center for Advancing Translational Sciences [NCATS] NIH Chemical Genomics Center [NCGC] U.S. Environmental Protection Agency [EPA] National Institutes of Environmental Health Sciences [NIEHS] National Toxicology Program [NTP] U.S. Food and Drug Administration [FDA] Tox21 Assay Overview: The peroxisome proliferator-activated receptors (PPARs) are lipid-activated transcription factors of the nuclear receptor superfamily with three distinct subtypes namely PPAR alpha, PPAR delta (PPARd) and PPAR gamma. All these subtypes heterodimerizes with Retinoid X receptor (RXR) and have different physiological functions. […] To identify the compounds that activate PPAR-delta signaling, GeneBLAzer PPAR delta UAS-bla HEK293H cell line (Invitrogen, Carlsbad, CA, USA) containing a beta-lactamase reporter gene under the control of an Upstream Activator Sequence (UAS) was used to screen the Tox21 compound library. The cytotoxicity of the Tox21 compound library against the PPARd-bla cell line was tested in parallel by measuring the cell viability using CellTiter-Glo assay (Promega, Madison, WI) in the same wells.
Tox21 Assay Protocol Summary: PPARd-bla cells were dispensed at 3000 cells/6uL/well in 1536-well black wall/clear bottom plates using a Multidrop Combi (Thermo Fisher Scientific, Waltham, MA) dispenser. After the assay plates were incubated at 37 C and 5% CO2 for 5 h, 23 nL of compounds dissolved in DMSO, positive controls or DMSO only was transferred to the assay plate by a Pintool station (Kalypsys, San Diego, CA). The assay plates were incubated at 37C for 17 h. After 1 uL of LiveBLAzerTM B/G FRET substrate was added using a Bioraptr Flying Reagent Dispenser (FRD) workstation (Beckman Coulter, Indianapolis, IN, USA), the plates were incubated at room temperature for 2 h, and fluorescence intensity was measured by an Envision plate reader (PerkinElmer, Shelton, CT). For cell viability readout that measures cytotoxicity, 3 ul/well of CellTiter-Glo reagent was added into the assay plates using a Bioraptr FRD. After 30 min incubation at room temperature, the luminescence intensity in the plates was measured using a ViewLux plate reader (PerkinElmer).
For `Nc1ccc(S(=O)(=O)O)c(N)c1`, the Potency entry is “inactive”. Next, `CC(N)CN` (stereo not given): “inactive”; `CO[Si](C)(OC)OC`: “inactive”. Next, `Cc1nccn1-c1ccc(Sc2cccc(C3(C(N)=O)CCOCC3)c2)cc1`: “inactive”. Next, `CC(=O)CC(c1ccc([N+](=O)[O-])cc1)c1c(O)c2ccccc2oc1=O` (stereo not given): “inactive”. Turning to `CC1=CC(O)CC(C)(C)C1` (stereo not given), the Potency entry was “inactive”. Next, `O=S(=O)(c1ccccc1)c1ccc(Cl)cc1`: “inactive”; `CN1CCN(c2c(F)cc3c(=O)c(C(=O)O)cn4c3c2OCN4C)CC1`: “inactive”. Next, `CC(=O)Oc1ccc2c(c1)CC[C@@H]1[C@@H]2CC[C@]2(C)[C@@H](O)CC[C@@H]12`: “inactive”. Next, `O=C(CCCN1CCN(c2ccc(F)cc2)CC1)NC1c2ccccc2CSc2ccccc21` (stereo not given): 9.44 µM (active); `Nc1ccc(S(=O)(=O)O)cc1`: “inactive”; `c1cc[c]([Bi]([c]2ccccc2)[c]2ccccc2)cc1`: “inactive”. Regarding `Oc1cc(O)c(Cl)cc1Cl`, the Potency result is “inactive”. Next, `CC(C)=CC=O`: “inactive”; `N#C/C(=C1\SCC(c2ccccc2Cl)S1)n1ccnc1` (stereo not given): “inactive”; `COc1ccc([C@@H]2Sc3ccccc3NC(=O)[C@@H]2O)cc1`: “inactive”. Next, `CO/N=C1\CN(c2nc3c(cc2F)c(=O)c(C(=O)O)cn3C2CC2)CC1CN` (stereo not given): “inactive”. For the molecule `O=C(/C=C/c1ccccc1)OCCCc1ccccc1`, the Potency result was “inactive”. Next, `OCC1CC=CCC1` (stereo not given): “inactive”; `N#C/C(=C1/SC[C@@H](c2ccc(Cl)cc2Cl)S1)n1ccnc1`: “inactive”. Next, `COc1ccccc1N=Nc1c(S(=O)(=O)O)cc2cc(S(=O)(=O)O)cc(NC(C)=O)c2c1O`: “inactive”. Next, `CN1CCN(CCCN2c3ccccc3Sc3ccc(S(=O)(=O)N(C)C)cc32)CC1`: 26.6 µM (active); `COC(=O)[C@@H]1CC2=CC(=O)CC[C@]2(C)[C@@]23O[C@@H]2C[C@@]2(C)[C@@H](CC[C@@]24CCC(=O)O4)[C@H]13`: “inactive”. On to `CC(C)c1nnc2ccc(-c3ocnc3-c3cc(F)ccc3F)cn12`, for which the Potency entry is “inactive”. Consider `C(=C\c1ccccc1)/CN1CCN(C(c2ccccc2)c2ccccc2)CC1`, for which the Potency was 29.8 µM (active).

Consider `Cc1ccnc2ccccc12`, for which the Potency entry is “inactive”. Next, `O=C1OCCN1/N=C/c1ccc([N+](=O)[O-])o1`: “inactive”; `O=C(CCCCCCC(=O)Nc1ccccc1)NO`: “inactive”; `CCCCCCCC/C=C\CCCCCCCC(=O)OC`: “inactive”.

On to `Cc1oncc1C(=O)Nc1ccc(C(F)(F)F)cc1`, for which the Potency is 54.9 µM (active) and inactive.

Regarding `CC(C)OCC1CO1` (stereo not given), the Potency result is “inactive”. Next, `CC(=O)[C@H]1CC[C@H]2[C@@H]3C=CC4=CC(=O)CC[C@@]4(C)[C@@H]3CC[C@]12C`: “inactive”; `CCOC(=O)CC(=O)C(=O)OCC`: “inactive”; `CN(C)CCOC1=Cc2ccccc2Sc2ccc(Cl)cc21`: 26.6 µM (active). Next, `CC[C@@H]([C@H](C)O)n1ncn(-c2ccc(N3CCN(c4ccc(OC[C@@H]5CO[C@@](Cn6cncn6)(c6ccc(F)cc6F)C5)cc4)CC3)cc2)c1=O`: 29.8 µM (active); `CC1=NN(c2ccc(C(=O)O)cc2)C(=O)C1`: “inactive”; `CN(C(=O)C(Cl)Cl)c1ccc(OC(=O)c2ccco2)cc1`: “inactive”. Next, `Fc1c(F)c(F)c(Br)c(F)c1F`: “inactive”; `OC/C(Br)=C(\Br)CO`: “inactive”. `Oc1ccc(Nc2ccccc2)cc1`: the Potency entry is “inactive”.
